Compounds without any hit were thinned out: in the full panel of roughly 83,000, 20% have a hit.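 48-hour exposure, single concentration, 96-well plates; percent growth endpoint where 0 means no net growth. Active: below 10.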 A number with no mark means an inactive call. Calls of active or inactive are those of the source.

This note sets out measurements from PubChem BioAssay (NCI).

In this assay the test system is HOP-92 NSCLC. Put plainly: NCI-60 one-dose screen, 48 h (100 = growth as untreated, 0 = no growth, -100 = all killed). To be noted: 10 µM.
Turning to `CCOC(=O)c1cc(-c2ccccc2)nc(N)n1`, the growth was 78.1%.

`COc1cc(C)c2sc3ccccc3c(=O)c2c1NCCN(C)C`: the growth is 19.1%.

Turning to `C/C=C\COc1cc(C)c(Cl)cc1Cl`, the growth was 85.5%.

With `NC(N)=NS(=O)(=O)c1ccc(Nc2ccc3nnc(-c4ccncc4)n3n2)cc1`, the growth is 107%.

Turning to `COc1ccc(C2C=C(c3ccc(Cl)c(Cl)c3)N=C3SC(C)=CN32)cc1` (stereo not drawn), the growth is 98.7%.

Regarding `CC(=O)OC1Oc2ccccc2-c2oc(=O)c(-c3ccc(F)cc3)cc21` (stereo not drawn), the growth is 112%.

Regarding `CS(=O)(=O)Nc1ccc(Nc2c3ccccc3nc3cc(Cl)ccc23)cc1`, the growth was -10.7% (active).

On to `COc1cc2nc(Sc3sc(N)nc3C)n(-c3ccc(Oc4ccccc4)cc3)c(=O)c2cc1OC`, for which the growth was 79.5%.

In the case of `CCOC(=O)c1sc(NC(=O)c2cc(OC)c(OC)c(OC)c2)nc1C`, the growth is 46.9%.

Consider `O=C(Nc1ccc(OCc2nnc(-c3ccccc3)o2)c(F)c1)Nc1ccc(Cl)c(Cl)c1`, for which the growth is 55.5%.

As for `COc1ccc(/C=C2\SC(=S)N(CCCN3CCOCC3)C2=O)c(OC)c1`, the growth was 87.1%.

For the compound `CCSc1nc2c([nH]1)c(=O)n(C)c(=S)n2C`, the growth is 103%.

As to `CCNC(=S)NN`, the growth was 87.3%.

With `COc1ccc(-c2ccc(-c3ccc(C(=N)N)c(F)c3)s2)cc1`, the growth is -87.8% (active).

On to `O=C(c1ccc(Cl)cc1)c1no[n+]([O-])c1C(=O)c1ccc(Cl)cc1`, for which the growth is 88.4%.

For `COc1cccc2c1O/C(=C\c1ccc([N+](=O)[O-])s1)C2=O`, the growth was 14.6%.

On to `NCCNc1ccc2cc(-c3nc4ccccc4[nH]3)c(=O)oc2c1`, for which the growth is 82.7%.

In the case of `Fc1ccc(Nc2ccnc(N3CCN(c4ccnc5cc(Cl)ccc45)CC3)n2)cc1`, the growth is -7.36% (active).

As to `Clc1cc(Cl)c(Cl)c(-c2nc(-c3cccnc3)cs2)c1`, the growth was 79.7%.

As to `CCCc1c(CC)c(=N)c2ccccc2n1C`, the growth is 76.1%.

Regarding `N#CN1CC[C@H](C(=O)Nc2ncc(-c3ccccc3)s2)C1`, the growth is 0.798% (active).

As to `C[N+]1=C(/C=C/c2ccc(I)cc2)C(C)(C)c2ccccc21`, the growth was 65%.

Turning to `Clc1cc(Cl)c(OCCCCCCN2CCNCC2)c(Cl)c1`, the growth was -0.831% (active).

As for `COCCOC(=O)NC(=O)Nc1ccc(C(=O)c2ccc(Cl)cc2)cc1`, the growth was 32.9%.

For `CCCCCCCCCCSC(=N)N` (tested in a mixture with another compound), the growth is 41.8%.

Consider `COc1cc(-c2nc3ccccc3[nH]2)ccc1OCc1nnc(-c2ccc(Br)cc2)o1`, for which the growth was 92.6%.

As for `O=S(=O)(NCCO)c1ccc(OCCOc2ccc(S(=O)(=O)NCCO)cc2)cc1`, the growth was 81.1%.

As for `Cc1ccc([P+](Cc2ccccc2)(c2ccccc2)c2ccccc2)cc1`, the growth is -25.3% (active).

As to `O=C(Nc1cccc(Cl)c1)OCC(COC(=O)Nc1cccc(Cl)c1)(COC(=O)Nc1cccc(Cl)c1)[N+](=O)[O-]`, the growth was 18.6%.

Consider `COc1ccc(Cn2cc3c(c2-c2cc(OC)c(OC)c(OC)c2)CCc2cnoc2-3)cc1N`, for which the growth was 80.8%.

With `COc1ccc(-c2nnc(SCC(=O)c3ccccc3)o2)cc1`, the growth was 89.2%.

Regarding `Cc1ccc([P+](Cc2ccc([N+](=O)[O-])cc2)(c2ccc(C)cc2)c2ccc(C)cc2)cc1`, the growth was -19.6% (active).

With `Cc1cc(Cl)ccc1Nc1nc(C(F)(F)F)ccc1C(=O)N/N=C/c1ccccc1Cl`, the growth is -1.9% (active).

In the case of `O=C(OCc1ncc(-c2ccc(C(F)(F)F)cc2)c(NC2CCCCCC2)n1)c1c(F)c(F)c(F)c(F)c1F`, the growth was 6.29% (active).

As for `O=C1CC(c2cccc(-c3cccnc3)c2)=Nc2ccc(Br)cc2N1`, the growth was 23.5%.

With `c1ccc(OCCC[P+](c2ccccc2)(c2ccccc2)c2ccccc2)cc1`, the growth is -31.3% (active).

In the case of `COCCNCC(O)Cn1c2ccc(Cl)cc2c2cc(Cl)ccc21` (stereo not drawn), the growth is 135%.

Turning to `Nc1cc2c(cc1Cl)-c1ccc(Cl)cc1C2=O`, the growth was 78.1%.
